Assay results: the supplement of paper PMC13392028

System: PvIESI-1 RRM domain (Plasmodium vivax PVP01_0939900 aa 896-1203, GST fusion)
Assay: RBNS R-value (6-mer enrichment in protein-bound RNA vs input library) (ratio); higher = stronger binding preference; the methods of the paper give 50 / 100 / 500 nM protein instead
Protocol: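 RNA Bind-n-Seq: recombinant GST-tagged IESI-1 RRM domain was incubated at room temperature with a random 40-nt in vitro transcribed RNA library at 250, 500 or 1000 nM protein. Bound RNA was pulled down on glutathione beads and sequenced. R-value is the enrichment of each 6-mer in the bound RNA relative to the input library. Each 6-mer sits inside the random 40-mer context, not as an isolated oligo. Values are replicate 1 only.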

Sequence | RBNS R-value (protein concentration: 250 nM) | RBNS R-value (protein concentration: 500 nM) | RBNS R-value (protein concentration: 1000 nM)
GAUGAA | 2.73 | 2.89 | 2.83
UUUGAU | 3.94 | 4.25 | 3.98
GAUGUG | 2.3 | 2.53 | 2.31
UGAUGC | 3.72 | 4.04 | 3.95
GAUUGA | 2.27 | 2.42 | 2.29
GAUGAC | 2.47 | 2.67 | 2.51
UGAUAG | 3 | 3.35 | 3.29
ACCCGA | 1.44 | 1.74 | 1.74
UUGAUC | 1.91 | 2.12 | 2.1
UGAUAC | 2.41 | 2.83 | 2.87
CCUGAU | 3.03 | 3.36 | 3.13
GAUGAG | 2.33 | 2.49 | 2.4
UGAUCU | 2 | 2.15 | 2.14
